# Experimental data published in PubChem BioAssay AID1259415 (National Center for Advancing Translational Sciences (NCATS), 2018).
# Out of some 410,000 compounds screened, about 18,000 (4.4%) were called active. Roughly 7% stayed inconclusive and do not appear here. Shown is part of a subset that was picked to be rich in actives. Values without a mark were called inactive. Cut-off read from the data, not from the text of the source: active = activity change below about -60%; inconclusive = no clear call, values can overlap the other calls; inactive = above about -39%.
# Test: qHTS Assay for inhibitors of the human cytomegalovirus (HCMV)
# Conditions: HFF cells, HCMV-luciferase reporter, 72 h; at 57.5 µM; active compounds read low
# Outline: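 Compounds were evaluated in HFFs infected with an HCMV luciferase reporter virus (MOI 1 PFU/cell). Luciferase in lysates collected 72 h post infection served as the replication measure.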
# % is set by controls: 0 for no effect and ±100 for the full control effect.
row,SMILES,"activity change, negative = inhibition"
1,C/C(CC(C)C)=N\Oc1nc(C)cc(C)n1,-62.7% (active)
2,Cc1c(NC(=O)C(C)Oc2cccc(Cl)c2)c(=O)n(-c2ccccc2)n1C (centres undefined),-25%
3,CCc1cnc2c(c1SCC(=O)c1ccccc1)c(=O)n(C)c(=O)n2C,-3.48%
4,CC1CCN(C(=O)c2ccc(S(=O)(=O)Cc3cc(F)ccc3F)c([N+](=O)[O-])c2)CC1,-83.1% (active)
5,CCCCCc1c(-c2ccc(OC)c(OC)c2)ncn1CCc1ccccc1OC,-102% (active)
6,CC1(C(=O)OCC(=O)Nc2ncc(Cl)cc2Cl)CC1(Cl)Cl (centres undefined),-27.2%
7,CCCCCCCCn1c2c(c(=N)c3c1CCC3)CCCC2,-99.4% (active)
8,Cc1ccc(C(=O)N/N=C\c2cc(Br)c(Br)o2)cn1,-32.6%
9,COc1ccccc1CNC(=O)C(=O)NCC(c1ccco1)S(=O)(=O)c1ccc(F)cc1 (centres undefined),-13.4%
10,Cc1ccc(C(=O)Nc2nc(-c3ccccc3)ns2)cc1,27%
11,CCOC(=O)C1(Cc2cccc(OC)c2)CCN(C(C)CC(C)(C)O)CC1 (centres undefined),14%
12,Cc1ccc(CN(C(=O)COc2ccc(Cl)cc2C)C2CCS(=O)(=O)C2)o1 (centres undefined),51.5%
13,CCCN1CCN(CCCNC(=O)c2ccc3nc(Cc4ccccc4)oc3c2)CC1,8.36%
14,CC1CCN(S(=O)(=O)c2ccc3c(c2)N(CC(=O)NCc2ccccc2Cl)C(=O)CO3)CC1,15.7%
15,CC1(C(=O)NS(=O)(=O)c2ccccc2)CCN1C(=O)C/C=C/c1ccccc1 (centres undefined),19.5%
16,Nc1nc(NCC2CCCO2)nc(Nc2ccccc2F)c1[N+](=O)[O-] (centres undefined),-34.2%
17,O=C(c1cccc(F)c1)N1CCN(c2ccc([N+](=O)[O-])c3cccnc23)CC1,-7.42%
18,Cc1ccc2nsnc2c1S(=O)(=O)N1CCCC1C(=O)O (centres undefined),-8.96%
19,COCCNC(=O)CSc1nc(-c2ccccc2)[nH]c1-c1ccc(C)cc1,-25.2%
20,COc1ccc(-c2[nH]c3c(c2-c2c(-n4cccc4)n(C)c(=O)n(C)c2=O)c(=O)n(C)c(=O)n3C)cc1,12.5%

row,SMILES,"activity change, negative = inhibition"
1,O=C(O)/C(=C/c1cccnc1)NC(=O)c1ccccc1,6.75%
2,O=C(OCCOc1ccccc1F)c1cc(S(=O)(=O)N2CCOCC2)ccc1F,-18%
3,CCC1=Nc2cc(C(=O)NCC(C)c3ccccc3)ccc2Sc2ccc(C)cc21 (centres undefined),-7.44%
4,COC(=O)[C@@]1(Sc2ccc(OC)cc2)CC(=O)N(c2ccc(OC)cc2C)[C@@H]1c1ccc(OC(C)C)c(OC)c1,10.7%
5,CN(C)S(=O)(=O)c1ccc(N2CCCC2=O)c([N+](=O)[O-])c1,-23.4%
6,COc1ccc(-c2nnc(SCC(=O)Nc3ccccc3C)o2)cc1OC,45.3%
7,CCCC(=O)Nc1cc2nn(-c3ccccc3)nc2cc1C,123%
8,CC1C(C)N(C(=O)CCl)c2ccccc2N1C(=O)CCl (centres undefined),-38.8%
9,COc1ccccc1-c1noc(-c2ccc(NCc3ccccc3)c([N+](=O)[O-])c2)n1,0.104%
10,COc1ccc(NS(=O)(=O)c2ccc(N3CCOCC3)c(NC(=O)c3ccccc3Br)c2)cc1,0%
11,CN(Cc1ccccc1)C(=O)c1cn(C)c2ccc(S(=O)(=O)N(C)C3CCCCC3)cc2c1=O,13.4%
12,O=C(Nc1ccc2nc(SCC(=O)N3CCCc4ccccc43)sc2c1)c1ccc(Cl)cc1,95.5%
13,COc1ccc(C(C#N)=C2C=CC(=NO)c3ccccc32)cc1,-90.8% (active)
14,Cc1nc2sc(C)c(C)n2c(=O)c1S(=O)(=O)NCCc1ccc(Cl)cc1,6.07%
15,Cc1ccc(CNC(=O)c2c(O)nc3c(C)cccn3c2=O)cc1,5.82%
16,CCOc1ccc(CNC(=O)c2ccc3c(c2)nnn3C2CCCC2)cc1,27.9%
17,Cc1ccccc1CNC(=O)C(=O)NCC(c1cccs1)S(=O)(=O)c1cccs1 (centres undefined),-7.75%
18,CSc1oc(-c2cccs2)nc1S(=O)(=O)c1ccc(Br)cc1,29.5%
19,COc1ccc(C(=O)NCC(=O)N/N=C/c2ccc([N+](=O)[O-])s2)cc1OC,-92.4% (active)
20,COc1ccc(CCNC(=O)c2c3c(nc4ccccc24)C(=O)N(C2CCCCC2)C3)cc1OC,-6.18%

row,SMILES,"activity change, negative = inhibition"
1,COc1ccccc1Nc1c2c(nc3ccc(NC(=O)/C=C/c4cc(OC)c(OC)c(OC)c4)cc13)CCCC2,-98.3% (active)
2,CS(=O)(=O)N(CC(=O)NCc1ccco1)c1ccc2c(c1)OCO2,-9.98%
3,Cc1ccc(CNC(=O)Nc2nnc([C@H]3C[C@H](O)[C@@H](CO)O3)s2)cc1,-100% (active)
4,CCCS(=O)(=O)N1CCN=C1SCc1cccc(F)c1,-70.6% (active)
5,Cc1cccc(N2CCN(C(=O)c3ccc4c(c3)CCN4S(=O)(=O)c3ccccc3)CC2)c1C,-25.8%
6,COc1ccc(C(=O)OCC(=O)NCC2CCCO2)cc1[N+](=O)[O-] (centres undefined),15.2%
7,Cc1cc(C)c(-c2n[nH]c3c2C(c2ccccc2F)N(CCO)C3=O)c(O)c1 (centres undefined),25.7%
8,Cc1cccc(OCC(=O)NCCNC(=O)c2cccnc2)c1,-66.9% (active)
9,COc1ccc(CNC(=O)CSc2n[nH]c(-c3ccc(F)cc3)n2)cc1,19.4%
10,Nc1nnc2c(C(F)(F)F)nc3ccccc3n12,1.13%
11,Fc1ccccc1CCNc1nnnn1-c1ccccc1,-28.9%
12,CCOC(=O)Nc1ccc2c(c1)N(C(=O)CN1CCN3CCCC3C1)c1ccccc1CC2 (centres undefined),74.9%
13,COc1cccc(C(CC(=O)NCCN2CCOCC2)NS(=O)(=O)c2ccc(C)cc2)c1OC (centres undefined),-35.5%
14,Cc1cc(Cl)ccc1OCC(=O)N(Cc1ccc(N(C)C)cc1)C1CCS(=O)(=O)C1 (centres undefined),15.4%
15,CC(C)CNc1ncnc2c1cnn2Cc1ccc(Cl)cc1,-30.5%
16,Cc1ccc(CCNC(=O)c2ccc(CS(=O)(=O)Cc3cccc(C)c3)o2)cc1,-17.4%
17,CCCCN(CC)CCCNC(=O)Cn1ncc2c([nH]c3ccc(C)cc32)c1=O,-8.89%
18,CC(C)CN(Cc1c(O)ccc2c(=O)c(-c3ccccc3)coc12)CC(C)C,-72.9% (active)
19,COc1ccc(-c2csc(NC(=O)c3ccc(N4C(=O)CCC4=O)cc3)n2)cc1OC,-70.7% (active)
